Screens (PubChem BioAssay)
Rows were chosen to be rich in hits. Some 1.6% of all compounds tested hit in one or more screens of this group.
KCNQ2 inh – inhibitors of rat KCNQ2 potassium channel. B-score at 10 µM. CHO-K1 KCNQ2, FluxOR thallium flux, 20 min; hits give low values. O88943. actives 1.1% (n = 310,000);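 active = fluorescence ratio B-score at most minus 3 library SDs, with starting brightness B-score within 2 library SDs, cut at about -5.5 in these data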
Target sequence (O88943 whole entry, looked up): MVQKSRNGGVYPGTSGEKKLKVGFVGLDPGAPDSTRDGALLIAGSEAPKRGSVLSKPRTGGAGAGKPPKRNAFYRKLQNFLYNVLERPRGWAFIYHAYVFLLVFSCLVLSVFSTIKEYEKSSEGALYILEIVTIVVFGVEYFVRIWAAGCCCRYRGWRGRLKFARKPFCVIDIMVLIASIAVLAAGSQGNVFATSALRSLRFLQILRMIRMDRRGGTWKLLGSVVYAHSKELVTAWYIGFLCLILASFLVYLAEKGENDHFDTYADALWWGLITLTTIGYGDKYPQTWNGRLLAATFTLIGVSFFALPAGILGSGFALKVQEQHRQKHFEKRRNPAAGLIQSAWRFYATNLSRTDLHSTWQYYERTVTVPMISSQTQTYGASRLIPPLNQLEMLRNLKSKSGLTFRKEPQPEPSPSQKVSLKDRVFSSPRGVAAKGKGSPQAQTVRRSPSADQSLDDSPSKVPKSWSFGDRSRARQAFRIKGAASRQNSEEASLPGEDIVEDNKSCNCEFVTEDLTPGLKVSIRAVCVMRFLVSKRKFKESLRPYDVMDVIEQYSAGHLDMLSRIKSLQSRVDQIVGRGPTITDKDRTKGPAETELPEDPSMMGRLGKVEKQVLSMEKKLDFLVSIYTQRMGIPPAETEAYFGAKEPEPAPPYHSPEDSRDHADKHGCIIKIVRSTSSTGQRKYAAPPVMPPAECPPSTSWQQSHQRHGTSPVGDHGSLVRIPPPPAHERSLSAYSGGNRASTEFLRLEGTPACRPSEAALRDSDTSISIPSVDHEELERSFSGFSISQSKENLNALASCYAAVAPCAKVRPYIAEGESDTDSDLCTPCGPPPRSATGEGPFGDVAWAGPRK
KCNQ2 pot – enhances the rat KCNQ2 potassium channel; O88943; actives 0.54% (n = 310,000); B-score at 10 µM; CHO-K1 KCNQ2, FluxOR thallium flux fluorescence; hits give high values;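 active = fluorescence ratio B-score at least 3 SD of library B-scores, with initial fluorescence B-score within 3 of them, cut at about 5.3 in these data; same plate scores as AID 2156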;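 note: B-score of peak minus minimum over baseline fluorescence ratio after K+ and Tl+ stimulus; positive B-score means potentiation of KCNQ2 with more thallium influx and brighter signal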
Active calls of the source: *; i = inactive; . = not tested or not shown.

SMILES	KCNQ2 inh	KCNQ2 pot
O=C(c1cc(-c2ccccc2)nc2ccccc12)N1CCOCC1	i	.
Cc1cccc(NC(=O)C(Cc2ccccc2)n2cccc2)c1 (stereo not given)	-5.73*	-5.73
CC/C=C/C(=O)N1CC2(CC(c3cccc(NC(=O)COc4ccc(Cl)cc4)c3)=NO2)C[C@H]1C(N)=O (stereo not given in full)	i	0.93
Cc1ccc(SCCNC(=S)Nc2ccccc2)cc1	i	.
O=C(Nc1ccccc1F)C(=Cc1sc(N2CCOCC2)nc1-c1ccccc1)C(=O)Nc1ccccc1F	-6.47*	-6.47
Cc1ccc(S(=O)(=O)N2CCN(Cc3ccco3)CC2)c(C)c1	i	.
Cc1cc(C(C)(C)C)oc1C(=O)N(CC(=O)NC1CCCC1)Cc1ccccc1	i	.
COc1cc2c(cc1NC(=O)/C=C/c1ccc([N+](=O)[O-])cc1)oc1ccccc12	i	5.61*
O=C(NCCc1c[nH]c2ccccc12)C1CCC(=O)N(CCc2cccc(F)c2)C1 (stereo not given)	i	0.58
Cc1ccc(C(C#N)c2ccc(C(=O)c3ccc(F)cc3)cc2)cc1 (stereo not given)	-6.36*	-6.36
COC(=O)c1c(NC(NC(C)=O)C(Cl)(Cl)Cl)sc2c1CCCC2 (stereo not given)	i	.
COc1ccc(S(=O)(=O)NCCSCc2ccco2)cc1C	i	.
COc1ccc(Cl)cc1NC(=O)CN(C)C(=O)c1ccc(N2CCCCCC2)c([N+](=O)[O-])c1	i	.
COc1ccc2nc(NC(=O)CSc3nnnn3C)sc2c1	i	0.57
COc1ccc(OC)c(-c2cc(C(=O)N3CCCc4ccccc43)no2)c1	i	.
COc1ccccc1/C=N\N=C(\N)c1ccccn1	i	0.07
CN(C)S(=O)(=O)c1cccc(C(=O)Nc2ccccc2Cl)c1	i	0.02
CCN(C(=O)/C=C/c1ccccc1)C1CCCCC1	-5.8*	-5.8
C=CCOC(=O)C1=C(C)NC(SCC(=O)OCC)=C(C#N)C1c1ccc(O)c(OC)c1 (stereo not given)	-8.14*	-8.14
CCCn1cnnc1CNC(=O)C1CCC(=O)N(CCc2ccc(OC)cc2)C1 (stereo not given)	i	.
COc1ccc(C(=O)/C=C/c2cn(CC(O)CN3CCN(C)CC3)c3ccccc23)cc1OC (stereo not given)	i	.
O=C1CC(C(=O)Nc2ccccc2)S/C(=N\NC(=O)c2ccccc2Cl)N1 (stereo not given)	i	0.68
COC(=O)c1cc(CNC(=O)c2ccccc2OCc2c(C)noc2C)ccc1OC	i	0.61
COc1ccc(/C=C(\NC(=O)c2ccccc2)C(=O)NCc2ccco2)cc1OC	i	.
COc1ccc(CNCc2ccco2)cc1OCc1ccccc1	i	0.49
SMILES	KCNQ2 inh	KCNQ2 pot
Cn1c(-c2cnn(-c3ccccc3)c2-n2cccc2)n[nH]c1=S	i	.
Cc1ccc(S(=O)(=O)N2CCN(Cc3ccco3)CC2)cc1C	i	.
O=C(NCCO[N+](=O)[O-])c1cccnc1	i	.
Cc1cccc(Oc2c(C=O)c3ccccc3n2C)c1	-6.54*	-6.54
Cc1ccc(-c2nc3ccccc3c(=O)n2NC(=O)COc2ccccc2)cc1	-6.83*	-6.83
C/C=C(\C)C(=O)NCCN1C2=NC[C@H](Cc3ccccc3)N2C[C@@H]1Cc1ccc(OC)cc1	i	0.09
COCCCN(Cc1ccco1)C(=O)Cn1ncc2c(=O)oc3ccc(C)cc3c21	i	1.56
CN(CCOc1ccc(Cl)cc1)C(=O)c1cc(-c2ccco2)nc2ccccc12	-13.2*	-13.2
CCC(C)[C@H](NC(=O)NCc1ccc(S(N)(=O)=O)cc1)C(=O)O (stereo not given in full)	i	.
CCN(Cc1ccccc1)C(=O)c1oc2ccc(C)cc2c1C	-5.82*	-5.82
CCCCCC[C@@H]([C@@H](C)O)n1cnc2c(N)ncnc21	i	0.81
O=C(CN1C(=O)NC2(CCCCC2)C1=O)NCc1cccs1	i	0.37
COc1ccc(S(=O)(=O)N2CCCC(C(=O)N3CCOCC3)C2)cc1Cl (stereo not given)	-5.59*	-5.59
CCOc1ccc(NC(=O)C2CC3CCC2C3)cc1 (stereo not given)	i	0.07
CCn1ncc(/C=N/NC(=O)c2ccc3c(c2)OCO3)c1C	i	.
O=C(CSc1nc(O)c(C2CCCCC2)c(=O)[nH]1)Nc1ccccc1Cl	i	0.08
CCCCNC(=O)c1onc(CSc2cc(C)cc(C)c2)c1C(=O)NCCCC	-5.61*	-5.61
CC1CCN(CCC(=O)Nc2ccc(F)c(F)c2)CC1	i	.
CSc1ccc(S(=O)(=O)Nc2ccc(S(=O)(=O)Nc3ccc(C)cc3)cc2)cc1	i	.
COc1c(CC=C(C)C)cc(C2CC(=O)c3c(O)cc(O)cc3O2)c(CC=C(C)C)c1O (stereo not given)	-5.82*	-5.82
NC(=O)c1cccnc1Oc1ccc(Cl)cc1	i	.
CN1CCc2ccc(NC(=O)c3ccc(C(F)(F)F)cc3)cc2C1	i	0.51
Cc1cc(C)c2cc(C(c3nnnn3C3CCCC3)N3CCOCC3)c(=O)[nH]c2c1 (stereo not given)	-6.05*	-6.05
CNC(=O)/C(C#N)=C/c1cccc(Oc2ccccc2)c1	-5.91*	-5.91
COc1ccc(C)cc1NC(=O)CNC(c1ccccc1)c1ccc(C)cc1 (stereo not given)	i	.
SMILES	KCNQ2 inh	KCNQ2 pot
Cc1ccc(NC(=O)NNC(=O)COc2ccc(Cl)cc2)cc1	i	0.66
COc1ccc(C)cc1Nc1n[n+](-c2ccccc2)c(-c2ccc(N(C)C)cc2)s1	-5.74*	-5.74
CCc1ccc(CN2CCCC(C(=O)N3CCCCC3)C2)cc1 (stereo not given)	i	1.59
Cc1ccc(-c2ccc(C(=O)NCc3ccccc3)o2)c2ccccc12	i	.
CCNC(=O)c1ccccc1SCc1ccccc1	-7.41*	-7.41
CCOC(=O)N1CCC(NC(=O)c2oc3c(C)c(C)ccc3c2C)CC1	-5.66*	-5.66
C=CCN1C(=O)C(Cc2ccc(OCC)cc2)S/C1=N\N=C\c1cccs1 (stereo not given)	-5.61*	-5.61
CCc1ccc(/C=C2/C(=O)N(C)C(=S)N2CC(=O)OC)s1	-5.95*	-5.95
O=C(O)c1ccccc1NC(=S)NC(=O)c1sc2ccccc2c1Cl	i	0.83
COc1ccccc1C(=O)NNC(=O)CCC(=O)NCc1ccccc1	i	.
CN(C(=O)Cn1nnc2ccccc2c1=O)C1CCCCC1	i	0.1
Fc1cccc2sc(Nc3nc4cc5c(cc4s3)OCCO5)nc12	i	3.52
CCN(CCNC(=O)C1CCN(Cc2nc(-c3ccc(Cl)cc3)oc2C)CC1)c1ccccc1	-6.86*	-6.86
N#Cc1ccc(CSc2nnc(COc3ccccc3)n2-c2ccccc2)cc1	-5.61*	-5.61
Cc1cccc(NC(=O)Nc2cc(C)cc(C)n2)c1	i	0.99
CC(C)(C#CCN1CCCCC1)OCCOC(c1ccccc1)c1ccccc1	-6.1*	-6.1
O=C(COC(=O)c1oc2ccccc2c1CSc1ccc(Cl)cc1)NC1CCCC1	-6.43*	-6.43
O=C1Nc2ccc(Br)cc2C1=Nc1cccnc1	i	.
COc1ccc(NS(=O)(=O)c2ccc3c(c2)N(C(C)=O)CCO3)c(OC)c1	i	.
Cc1cccc(C)c1OCC(O)CN1CCc2ccccc2C1 (stereo not given)	i	.
Cc1cc(N2CCCCC2)n2ncc(-c3ccccc3)c2n1	i	.
Nc1ccc(-c2nc3ncccc3o2)cc1	i	0.87
Oc1cc2c(cc1CN1CCN(c3cccc(C(F)(F)F)c3)CC1)CCC2	-7.26*	-7.26
O=S(=O)(NC1c2cccc3cccc(c23)C1Sc1ncccn1)c1ccc(Cl)cc1 (stereo not given)	-6.31*	-6.31
